Here are results for 49 compounds from ChEMBL document CHEMBL3988442, “University of Dundee, Small-Polar-MMV Screening Library” (2021).

Among all 69,000 compounds or so, about 1,000 (1.4%) showed an effect of 50% or more. The list comes from a sample in which strong results are over-represented; it also holds similar structures and randomly drawn compounds.

The experiment has as its system Leishmania donovani. Nature of the experiment: Leishmania intramacrophage assay. Also on record: scale not given: in the data most compounds retested in dose-response had high values. In kind it is functional, organism-based.

For `Cc1n[nH]c(C2CN(CC(=O)NCCc3ccccc3C)CCO2)n1` (centres undefined), the “Percent Effect” value (30.3 µM, […]) was -38.97%.

`CCCc1cncnc1N1CCC(NCc2cc3ccccc3[nH]2)CC1`: the “Percent Effect” value (30.3 µM, […]) amounted to 84.37%.

`CCCc1cncnc1N1CCC(NCc2ccncc2)CC1`: the “Percent Effect” value (30.3 µM, […]) is -13.54%.

For `CCCc1cncnc1N1CCC(NCc2ccc(O)cc2)CC1`, for the setting “30.3 µM, […]”, the “Percent Effect” value is given as -3.143%.

Consider `CC(=O)N1CCN(c2cc(C3CN(C(C)=O)CCO3)nc(C)n2)CC1` (centres undefined), for which the “Percent Effect” value (30.3 µM, […]) is on record as 2.386%.

With `CC(C)c1ccc(C#N)c(N2CC(C)(C)[C@@](C)(O)C2)n1`, the “Percent Effect” value (30.3 µM, […]) is 3.251%.

Consider `Cc1cc(C)n(CC2CN(CCOc3ccccc3C#N)CCO2)n1` (centres undefined), for which the “Percent Effect” value (30 µM) turned out to be 10.79%.

On to `COCC1CN(c2ncc(F)cn2)Cc2cnn(C)c21.O=C(O)C(F)(F)F.O=C(O)C(F)(F)F` (centres undefined), for which the “Percent Effect” value (30.3 µM, […]) is given as 22.2%.

For the compound `CCn1ncc2c1C(COC)CN(c1ncc(F)cn1)C2.O=C(O)C(F)(F)F.O=C(O)C(F)(F)F` (centres undefined), the “Percent Effect” value (30.3 µM, […]) amounted to 50.28%.

For the compound `CCn1ncc2c1C(COC)CN(Cc1ccc(F)cc1)C2.O=C(O)C(F)(F)F.O=C(O)C(F)(F)F` (centres undefined), the “Percent Effect” value (30.3 µM, […]) was -25.2%.

With `COC1COC2(CCN(S(=O)(=O)c3ccc(F)cc3)CC2)C1` (centres undefined), the “Percent Effect” value (30.3 µM, […]) is listed as 5.953%.

Regarding `CCOC1COC2(CCN(S(=O)(=O)c3cccc(F)c3)CC2)C1` (centres undefined), the “Percent Effect” value (30 µM, 30.03 µM) is listed as -15.08%.

For the compound `Cc1cccc(S(=O)(=O)N2CCC3(CC2)CC(N(C)C)CO3)c1` (centres undefined), the “Percent Effect” value (30.3 µM, […]) is 50.39%.

With `CN(C)C1COC2(CCN(S(=O)(=O)c3ccc(F)cc3)CC2)C1.O=C(O)C(F)(F)F` (centres undefined), for the setting “30.3 µM, […]”, the “Percent Effect” value is 52.86%.

As for `CCOC1COC2(CCN(S(=O)(=O)c3ccc(F)cc3)CC2)C1` (centres undefined), for the setting “30.3 µM, […]”, the “Percent Effect” value was determined as 12.78%.

Turning to `CCOC1COC2(CCN(S(=O)(=O)c3cccc(C)c3)CC2)C1` (centres undefined), for the setting “30.3 µM, […]”, the “Percent Effect” value stood at 23.7%.

Regarding `CC(Oc1ccccc1C#N)C(=O)NC1CC1` (centres undefined), the “Percent Effect” value (30.3 µM, […]) worked out at 8.957%.

As for `Cc1cnn(C2CN(c3nc(C)cc(N(C)C)n3)C2)c1`, under “30.3 µM, […]”, the “Percent Effect” value stood at 24.16%.

On to `CN(Cc1noc2c1CCCC2)C(=O)CN1C(=O)COc2ccccc21`, for which the “Percent Effect” value (30.3 µM, […]) was determined as 18.25%.

Take `CC1CCN(CC(=O)N(C)CCc2noc(C3CC3)n2)C1=O` (centres undefined): the “Percent Effect” value (30.3 µM, […]) was 26.42%.

As to `CN(CCc1noc(C2CC2)n1)C(=O)CN1C(=O)COc2ccccc21`, under “30.3 µM, […]”, the “Percent Effect” value is listed as 99.57%.

With `CC(C)Oc1ncccc1CNC(=O)c1ccccn1`, under “30.3 µM, […]”, the “Percent Effect” value was -8.458%.

As for `CN(Cc1ccc(F)c(F)c1)Cc1cc2c(cc1Br)OCCO2`, the “Percent Effect” value (30.3 µM, […]) turned out to be 17.19%.

On to `c1coc(CNCC2Cn3nncc3CO2)c1` (centres undefined), for which, where the note is “30.3 µM, […]”, the “Percent Effect” value is on record as 55.14%.

On to `c1cc(CNCC2Cn3nncc3CO2)ccn1` (centres undefined), for which the “Percent Effect” value (30.3 µM, […]) amounted to 1.96%.

Turning to `Cc1ccc(CNCC2Cn3nncc3CO2)o1` (centres undefined), the “Percent Effect” value (30.3 µM, […]) came out at 8.133%.

In the case of `CCNc1ccnc(NCC2(N(C)C)CCOCC2)n1`, the “Percent Effect” value (30.3 µM, […]) was 31.76%.

As for `CCc1ncc(C(=O)N2CC(Oc3ccccc3Cl)C2)cn1`, the “Percent Effect” value (30.3 µM, […]) is recorded as 18.16%.

Regarding `COCCN1C[C@H]2CCN(C(=O)c3cc(C)on3)CC[C@H]2S1(=O)=O`, where the note is “30.3 µM, […]”, the “Percent Effect” value is given as -11.97%.

For `Cc1ccc(CNC(=O)NCc2csc(C)n2)cn1`, the “Percent Effect” value (30 µM, 30.03 µM) is 22.66%.

With `Cc1nnc2n1CCN(CCCS(=O)(=O)c1ccccc1)C2`, the “Percent Effect” value (30.3 µM, […]) stood at 27.12%.

Take `CCN(C)c1ncnc2c1CCN(CC1CCOC1)CC2.O=C(O)C(F)(F)F` (centres undefined): for the setting “30.3 µM, […]”, the “Percent Effect” value is -1.105%.

For the compound `CN(C)c1ncnc2c1CCN(CC1CCOCC1)CC2.O=C(O)C(F)(F)F`, the “Percent Effect” value (30.3 µM, […]) is listed as 3.553%.

Take `CCN(CC)c1ncnc2c1CCN(CC1CCOCC1)CC2.O=C(O)C(F)(F)F`: for the setting “30.3 µM, […]”, the “Percent Effect” value came out at 50.25%.

For the compound `Cc1ccc(CN2CCn3c(CNS(C)(=O)=O)nnc3C2)s1`, the “Percent Effect” value (30.3 µM, […]) was determined as 21.51%.

As to `COc1cc(OC)nc(N2CCC3(CC2)OCCCC3O)n1` (centres undefined), for the setting “30.3 µM, […]”, the “Percent Effect” value is given as 12.31%.

Take `c1cc(-c2ccc(CN3CCCC4(CCNC4)C3)s2)[nH]n1` (centres undefined): under “30.3 µM, […]”, the “Percent Effect” value was 24.83%.

For the compound `Fc1cnccc1CN1CCCC2(CCN(c3ncccn3)CC2)C1.O=C(O)C(F)(F)F`, the “Percent Effect” value (30.3 µM, […]) is given as 6.498%.

`CC(=O)N1CCN(CCNc2ncc(Br)cc2C)CC1`: the “Percent Effect” value (30.3 µM, […]) was found to be 1.457%.

On to `COC1CCN(CCNc2ncc(Br)cc2C)CC1`, for which, under “30.3 µM, […]”, the “Percent Effect” value was -8.998%.

Turning to `Cc1cc(C(C)NCCN2CCC(N(C)C)CC2)c(C)s1` (centres undefined), the “Percent Effect” value (30.3 µM, […]) is 59.42%.

`CC(NCCN1CCC(N(C)C)CC1)c1ccc(Cl)s1` (centres undefined): the “Percent Effect” value (30.3 µM, […]) was found to be 43.03%.

In the case of `CC(NCCN1CCC(N(C)C)CC1)c1ccc(F)cc1N(C)C` (centres undefined), the “Percent Effect” value (30.3 µM, […]) was determined as 15.55%.

`Cc1cc(Br)cnc1NCCN1CCC(N(C)C)CC1`: the “Percent Effect” value (30.3 µM, […]) is listed as 96.65%.

For `COCCN1CCN(Cc2c(C3CCNCC3)[nH]c3ncccc23)CC1.Cl`, the “Percent Effect” value (30.3 µM, […]) is recorded as 15.04%.

For `Cn1cc(CN2CCc3onc(C(=O)Nc4cccnc4)c3C2)cn1`, the “Percent Effect” value (30.3 µM, […]) is listed as 24.89%.

As for `CC(C)(C)C(=O)N1CCC(c2cnc(-c3cn[nH]c3)cn2)CC1`, the “Percent Effect” value (30.3 µM, […]) was -18.54%.

For `COc1ccc(Cl)cc1CS(=O)(=O)Cc1nc(C2CC2)no1`, the “Percent Effect” value (30.3 µM, […]) is listed as 28.37%.

Regarding `COc1ccc(Cl)cc1CS(=O)(=O)Cc1noc(C)n1`, where the note is “30.3 µM, […]”, the “Percent Effect” value was 34.45%.
